Measurements from PubChem BioAssay (NCI).
About 83,000 compounds went through this panel and 20% of them were active in at least one assay; those are over-represented in the sample as a whole.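 Treatment: one concentration, 48 hours, 96-well format. Scoring: percent growth, with anything below 10 considered active.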 Values without a mark were called inactive. The source made the active and inactive calls.

system: RXF 393 renal; assay: NCI-60 one-dose screen, 48 h (100 = growth as untreated, 0 = no growth, -100 = all killed); conditions: 10 µM unless noted

For `CC(C)(C)n1cc(-c2ccnc(NCCCNS(=O)(=O)c3cccc(F)c3)c2)c(-c2cccc(O)c2)n1`, which growth is on record?
The growth was 46.5%.

Which growth does the source give for `Cc1ccc(N2CCN(C(C)C(N)=O)CC2)cc1` (centres undefined) here?
The growth was 111%.

For `NC(N)=N/N=C/c1ccc(-c2ccc(-c3cc(Cl)cc(Cl)c3)s2)cc1`, which growth is on record?
Its growth is 27.4%.

Which growth does the source give for `Cc1ccc2nc(-c3cc4c([nH]c5ccccc54)c(-c4ccc(F)c(F)c4)n3)[nH]c2c1` here?
Its growth is 88.5%.

How did the growth turn out when `CNc1ccc(Br)c2c1C(=O)c1ccccc1C2=O` was run?
The growth was 122%.

For `O=C(O)c1cn(C2CC2)c2cc(N3CCN(C(=O)/C=C/c4ccc(Cl)cc4)CC3)c(F)cc2c1=O`, which growth is on record?
Its growth is 72%.

Which growth does the source give for `CCC1=CCC[C@@]2(C)CCC[C@@]3(C)CCCC(C)(C)[C@]1([O-])[O+]32` here?
Its growth is 111%.

With `O=c1[nH]c(-c2ccccc2)nc(CN2CCCCC2)c1O` as the compound, how does the growth read?
The growth was 120%.

How did the growth turn out when `Cc1ccc(Nc2nnc(-c3ccc(Cl)cc3)o2)c(C)c1` was run?
Its growth is 93.8%.

`O=C(N/N=C/C=C\c1ccccc1)C(=O)N/N=C/C=C/c1ccccc1` was tested. Which growth did it give?
Its growth is 127%.

With `COc1cc(-c2nc(N=Nc3c(O)[nH]c4ccc(Br)cc34)[nH]c(=O)c2C#N)cc(OC)c1OC` as the compound, how does the growth read?
The growth was 102%.

For `O=C(NNC(=O)N1c2ccccc2C=Cc2ccccc21)c1ccc2ccccc2c1`, which growth is on record?
Its growth is 103%.

Which growth does the source give for `COc1cccc(-c2nc3sccn3c2-c2ccnc(NCCCNS(=O)(=O)c3ccc(C(F)(F)F)cc3)c2)c1` here?
Its growth is 65.6%.

For `c1cc(C2=N[C@@H]3c4ccccc4C[C@@H]3O2)nc(C2=N[C@@H]3c4ccccc4C[C@@H]3O2)c1`, which growth is on record?
Its growth is 105%.

With `c1cc2[nH]ncc2cc1-c1nc2ccc3[nH]ncc3c2c2c1CCC2` as the compound, how does the growth read?
Its growth is 19.5%.

With `CCOC(=O)C1=C(C)NC(C)=C(C(=O)OCC)C1(C)C` as the compound, how does the growth read?
The growth was 98.1%.

Which growth does the source give for `CCOC(=O)c1ccc2c(c1)nc(-c1ccc(OCc3ccccc3)c(OC)c1)n2-c1cc(C(C)(C)C)[nH]n1` here?
Its growth is 83.6%.

Which growth does the source give for `O=C1/C(=C/c2ccc(Cl)cc2)CN(C(=O)CCN2CCC(=NO)CC2)C/C1=C\c1ccc(Cl)cc1` here?
The growth was -91.3% (active).

With `Cc1ccc(S(=O)(=O)NCCNc2cc(-c3cn(C(C)(C)C)nc3-c3cccc(O)c3)ccn2)cc1` as the compound, how does the growth read?
The growth was 68.2%.

With `CC(C)CC1NC(C)(C)CO1` (centres undefined) as the compound, how does the growth read?
The growth was 109%.

Which growth does the source give for `Cc1ccc(C(=O)C2=Cc3cc4ccccc4n3Cc3cnnn32)cc1` here?
The growth was 95.3%.

With `Brc1ccc(-c2[nH]ncc2-c2c[nH]c3ccccc23)cc1` as the compound, how does the growth read?
Its growth is 103%.

With `CCn1c2ccccc2c2cc(NC(=O)Nc3ccc([N+](=O)[O-])cc3C)ccc21` as the compound, how does the growth read?
The growth was -31.1% (active).

`N=c1ccc2nc3ccc(N)cc3sc-2c1` was tested. Which growth did it give?
Its growth is 73.5%.

Which growth does the source give for `CCOC(=O)/C(C#N)=C1/C(=O)Nc2ccccc21` here?
The growth was 117%.

`O=[N+]([O-])c1ccc(Sc2ncccn2)c([N+](=O)[O-])c1` was tested. Which growth did it give?
The growth was -38.6% (active).

With `O=C(O)C1CCCN1` (centres undefined) as the compound, how does the growth read?
Its growth is 104%.

How did the growth turn out when `OCc1ncc(-c2ccccc2)s1` was run?
The growth was 122%.

`Oc1ccc2cc(Br)ccc2c1-c1c(O)ccc2cc(Br)ccc12` was tested. Which growth did it give?
The growth was 59.8%.

Which growth does the source give for `COc1ccc(/C=C2\Oc3cc(OCCCN4CCCC4)ccc3C2=O)c(OC)c1` here?
Its growth is 77.3%.

For `CC(=O)Nc1ccc(/C=C/C(=O)c2ccccc2)cc1`, which growth is on record?
The growth was 68.2%.

Which growth does the source give for `CC1CCC(C)N(C)C1` (centres undefined) here?
Its growth is 100%.

How did the growth turn out when `O=Nc1c(-c2cccc([N+](=O)[O-])c2)nc2ncccn12` was run?
Its growth is -3.85% (active).

`COc1cc2c(=O)n(C3CCCCCC3)c3c4cc[nH]c4ncc3c2cc1OC` was tested. Which growth did it give?
The growth was 37.7%.

How did the growth turn out when `CN1C(=O)N(C)C2C1NN=c1s/c(=C\C=C\c3ccccc3)c(=O)n12` (centres undefined) was run?
The growth was 77.7%.

For `O=C1c2ccccc2-c2ccccc2C1(Cl)Cl`, which growth is on record?
The growth was -95.6% (active).

Which growth does the source give for `CC(C)(C)n1cc(-c2ccnc(NCCCNS(=O)(=O)c3ccc(Br)cc3)c2)c(-c2cccc(O)c2)n1` here?
Its growth is 20.8%.

How did the growth turn out when `O=C(Nc1ccncc1)C(=O)c1cn(S(=O)(=O)c2ccccc2F)c2ccccc12` was run?
The growth was 28.6%.

For `Nc1cccc(-c2nc3sccn3c2-c2ccnc(NCCNS(=O)(=O)c3ccc(C(F)(F)F)cc3)n2)c1`, which growth is on record?
The growth was 48.7%.
